Source: PubChem BioAssay
Only a selection was taken, and hits are over-represented in it overall.
TTR transcr act = increases transthyretin transcription | activation, % at 16.7 µM | SH-SY5Y TTR promoter Gaussia luciferase, luminescence; 100% = recombinant luciferase protein wells | actives 1.3% (n = 92,000) | AID 1117267;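 active = activation above the mean of all tested compounds plus 3 SD, cut at about 9.5% in these data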;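 note: cells exposed to compounds for one day before reading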
TTR inh HuH7 = HuH7 TTR transcription inhibition, counter-screen | HuH7 TTR promoter-Gaussia luciferase reporter, luminescence | shares compounds with TTR transcr act | actives 4% (n = 1,100) | inhibition, % at 16.7 µM | AID 1117279;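 active = average inhibition above the solvent-only control wells' mean plus 3 SD, cut at about 15% in these data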;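 note: inhibitors lower well luminescence so higher value means more inhibition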
TTR up confirm = confirmation of human transthyretin transcription activators; 1,100 tested, under 10 active; shares compounds with TTR transcr act; activation, % at 16.7 µM; SHSY5Y TTR promoter Gaussia luciferase, luminescence; 100% = purified Lucia enzyme wells, no cells;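 active = mean activation above a set limit taken from the earlier primary screen, cut at about 11% in these data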
Large screens that a line does not name were inactive (follow-up assays come after a bar, where shown).

CC(C)n1c(O)c(N=NC(=O)CNC(=O)CCc2ccccc2)c2ccccc21	none
Cc1cccc(C)c1NC(=O)CN(C)C(=O)c1cccc(S(=O)(=O)N2CCN(C)CC2)c1	TTR transcr act 15 | TTR inh HuH7 inactive | TTR up confirm inactive
CC(NC(=O)C1CCC1)c1ccc(Br)cc1 (stereo not drawn)	TTR transcr act 22 | TTR inh HuH7 inactive | TTR up confirm inactive
CC1(C)CC(=O)C(CC(=O)c2ccccc2)=C(NN=C(N)N)C1	none
COc1ccc(CN2C(=O)CSCCC2(C)c2nnnn2-c2c(C)cccc2C)cc1 (stereo not drawn)	none
COc1ccc(Cn2cc(COC(=O)NCCc3c[nH]c4ccccc34)nn2)cc1	none
COc1ccc(C(=O)NCCCN(C)CCCNC(=O)c2ccc(OC)cc2)cc1	none
COc1ccc(NC(=O)Nc2ccc(OC)c(OC)c2)c([N+](=O)[O-])c1	none
Nc1c(C(=O)Nc2ccccc2F)sc2nc(-c3ccco3)ccc12	none
O=C(C1CC1)N1CCN=C1SCc1ccccc1	none
Cc1ccc(-c2cc(-c3ccccc3)nc(NN)n2)cc1	none
CC(=O)O[C@H]1[C@H](OC(C)=O)C[C@]2(OC(C)=O)C[C@H]1OC2=O	none
O=C(OCc1ccccc1)c1cn(-c2ccccc2)nc1-c1ccncc1	TTR transcr act 18 | TTR inh HuH7 inactive | TTR up confirm inactive
COc1ccc(CNC2CCC23CCC(c2ccccc2)CC3)cc1OC (stereo not drawn)	none
Cc1cc(=O)oc2cc(OCC#N)ccc12	none
O=C(OCc1cn(Cc2cccc(Cl)c2)nn1)N1CCOCC1	none
CCCc1ccc(C(=O)CCC(=O)O)cc1	none
O=C(Nc1ccc(OC(F)(F)F)cc1)Nc1c(-c2ccc(C(F)(F)F)cc2)nc2ncccn12	none
CC1CCN(S(=O)(=O)c2cccc(C(=O)Nc3nncs3)c2)CC1	none
C[C@H]1[C@@H](NC(=O)C#Cc2ccccc2)CC[C@@]23CCCN2C(=O)CCC[C@@H]13	none
CC(=O)NC1(C(F)(F)F)C(=O)N(Cc2ccccc2)C2=C1C(=O)CC(C)(C)C2 (stereo not drawn)	none
Cn1c2ccccc2c(=O)c2c(=O)n(Cc3ccco3)c(-c3ccc(F)cc3)nc21	none
Nc1[nH]c(C(=O)c2ccccc2)c(-c2ccc(Cl)cc2)c1C(=O)NCCC1=CCCCC1	none
CCOC(=O)c1c(C)[nH]c(C)c1C(=O)COC(=O)c1ccc(O)cc1	none
Cc1ccc(Cc2c(-c3cccc(Cl)c3)nc3cc(C)c(Br)c(C)n23)cc1	none
COc1ccc(NC(=O)c2cc(C)on2)cc1	TTR transcr act 13 | TTR inh HuH7 inactive | TTR up confirm inactive
Cc1ccc(S(=O)(=O)NC[C@@H]2C[C@H](c3ccccc3)ON2S(=O)(=O)c2ccc(C)cc2)cc1	TTR transcr act 10 | TTR inh HuH7 inactive | TTR up confirm inactive
CCn1c(NCc2ccc3c(c2)OCO3)nc2ccccc21	none
Cc1nn(C)c(C)c1CCC(=O)N1CCCC(C(=O)c2cccc(OC(C)C)c2)C1 (stereo not drawn)	TTR transcr act 10 | TTR inh HuH7 inactive | TTR up confirm inactive
CCCCNC(=O)C[C@H]1C(=O)N(Cc2ccc(OC)cc2)C2=CCCCC[C@@]21C(=O)OC	none
NC(=O)C1CCN(c2ncc(Br)s2)CC1	none
CC(Cc1ccccc1)N(C)C(=O)CN1C(=O)c2ccccc2C1=O (stereo not drawn)	none
COc1cccc(NC(=O)C2Cc3ccccc3CN2C(=O)c2ccco2)c1 (stereo not drawn)	none
O=C(NCCc1csc(-c2cccnc2)n1)c1ccccc1Br	TTR transcr act 18.1 | TTR inh HuH7 inactive | TTR up confirm inactive
Cc1csc(NC(=O)CCNS(=O)(=O)c2ccc3c(c2)c(=O)n(C)c(=O)n3C)n1	none
CN(CCc1ccccc1)C(=O)c1cccc(NC(=O)Cc2cccc(NC(=O)C3CCN(C(=O)C4CCC4)CC3)c2)c1	none
COc1ccccc1NC(=O)OCCN1CCCC12CCC(c1ccccc1)CC2 (stereo not drawn)	none
O=C(CCNC(=O)c1ccccc1)Nc1ccc(F)c(Cl)c1	none
CC(C)CN1CN2CCc3ccccc3C2CS1(=O)=O (stereo not drawn)	none
CCOC(=O)[C@@]12CCCC=C1N(CCc1ccc(Cl)cc1)C(=O)[C@H]2CC(=O)NCc1ccc(C)o1	none
COC[C@@H]1CCCN1c1cccc2c1S(=O)(=O)N(C1CC1)CC[C@@H](C)O2	none
c1ccc(-c2ccc(CNc3nc(-c4ccccn4)nnc3-c3ccccc3)cc2)cc1	none
COC(=O)C(C[N+](=O)[O-])C1=C(O)CC(C)(C)CC1=O (stereo not drawn)	none
COCCOC(=O)C1=C(C)Nc2ncnn2C1c1ccco1 (stereo not drawn)	TTR transcr act 13 | TTR inh HuH7 inactive | TTR up confirm inactive
N[C@H](C(=O)Nc1ccc(Cl)cc1C(=O)c1ccc[nH]1)c1ccccc1	none
COC(=O)Cn1ncn2c(cc3oc(C)cc32)c1=O	TTR transcr act 25 | TTR inh HuH7 inactive | TTR up confirm inactive
O=C(NCc1cccs1)NC1CCCCC1	none
Cc1ccc(CNC(=O)CCSCc2ccccc2F)cc1	none
Cc1ccc(CN(C)C(=O)c2cccc(S(=O)(=O)N3CCN(Cc4ccccc4)CC3)c2)o1	none
O=C(NC1CCCCC1)O[C@H]1CC[C@@]23CCCN2C(=O)CCC[C@H]3C1	none
OCCNc1nc2ccccc2nc1NCCO	none
CC(C)COc1ccc(CNC(=S)N/N=C/c2ccc([N+](=O)[O-])cc2)cc1	TTR transcr act 11 | TTR inh HuH7 inactive | TTR up confirm inactive
Cc1cccc(NC(=O)C2CCN(C(=O)[C@@H]3Cc4ccccc4CN3)CC2)c1	none
FC(F)(F)Oc1cccc(Cn2ccc3ccc(-c4ccc5ccn(Cc6cccc(OC(F)(F)F)c6)c5c4)cc32)c1	none
CCn1c(=O)cc(OCC(=O)Nc2nc(C)cs2)c2ccccc21	TTR transcr act 11 | TTR inh HuH7 inactive | TTR up confirm inactive
Cn1c(=O)c2c(nc(CN3CCc4ccccc4C3)n2CCCO)n(C)c1=O	TTR transcr act 15 | TTR inh HuH7 inactive | TTR up confirm inactive
O=C(CSc1nnc(-c2ccccc2)o1)NCC1CCCCC1	TTR transcr act 12 | TTR inh HuH7 inactive | TTR up confirm inactive
CC(=O)Nc1ccc(NC(=O)Cn2ccc([N+](=O)[O-])n2)cc1	none
Cc1ccc(/C=C(\C#N)C(=O)NCC2CCCO2)o1 (stereo not drawn)	none
Cc1cc(N2CCOc3ccccc32)nc2ccccc12	none
C/C(=N\NC(=O)c1cccs1)c1cccnc1	TTR transcr act 9.9 | TTR inh HuH7 inactive | TTR up confirm inactive
CCN(C(=O)CN1C(=O)COc2ccc(S(=O)(=O)N3CCCCCC3)cc21)c1cccc(C)c1	none
O=C(Nc1ccc2ccccc2c1)C1CC2CCC1C2 (stereo not drawn)	none
O=C(CSCC(=O)Nc1cccc2ccccc12)Nc1cccc2ccccc12	none
Fc1cccc(F)c1Cn1ccc2ccc(-c3ccc4ccn(Cc5c(F)cccc5F)c4c3)cc21	none
